Tau ThT inhib: blocks human tau fibril formation measured by thioflavin T | P10636 | recombinant tau K18 P301L, heparin-induced fibrillization, ThT fluorescence | Potency, µM (doses to about 57.4 µM), without a hit: at the top dose activity, negative = inhibition, most hits filed as inhibitors | 270,000 compounds, 2.1% hits; also: nearly all actives have a fitted effect of over 55% in size
Target sequence (P10636 561-689 P618L limits assumed): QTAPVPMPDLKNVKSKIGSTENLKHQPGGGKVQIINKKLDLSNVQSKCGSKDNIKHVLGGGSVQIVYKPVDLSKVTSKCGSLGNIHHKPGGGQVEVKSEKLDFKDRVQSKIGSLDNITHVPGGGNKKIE
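In this qHTS, human K18 P301L tau is incubated with compound and heparin for 6 hr at 37 C, and Thioflavin T fluorescence then reports fibril load.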
Tau fluor counter: counter-screen for tau fibril formation inhibitors; tau K18 P301L (four-repeat tau fragment) Alexa594 fluorescence, heparin fibrillization; Potency, µM (doses to about 57.7 µM), for inactives: at the highest dose activity change, negative = decrease; 280,000 compounds, 0.93% hits; AID 1463; also: nearly all actives have a fitted effect of over 55% in size
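Human K18 P301L tau (15 uM unlabeled plus 0.24 uM Alexa 594-labeled, final) in 100 mM sodium acetate pH 7 was mixed with compound and 20 uM heparin and incubated 6 hr at 37 C.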
VP16 counter: counter-screen for ROR gamma inhibitors: Gal4-VP16 reporter; Drosophila S2 Gal4-VP16 UAS-luciferase, luminescence, 20 h; Potency, µM (highest dose often 53.6 µM), without a hit: at the highest dose activity, negative = inhibition, most hits filed as inhibitors; 310,000 compounds, 3.5% hits; AID 2546;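 also: Gal4-VP16 expression switched on by copper sulfate through the metallothionein promoter; nearly all actives have a fitted effect of over 50% in size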
RORgamma inh: ROR gamma (mouse) transcription inhibition. P51450. Drosophila S2 Gal4-RORgamma UAS-luciferase reporter, 20 h. Potency, µM (doses to about 53.6 µM), without a hit: at the top dose activity change, negative = inhibition, usual class: inhibitors. 310,000 compounds, 5.4% hits. AID 2551; also: nearly all actives have a fitted effect of over 60% in size
Target sequence (P51450 whole entry, looked up, the tested form may be a part): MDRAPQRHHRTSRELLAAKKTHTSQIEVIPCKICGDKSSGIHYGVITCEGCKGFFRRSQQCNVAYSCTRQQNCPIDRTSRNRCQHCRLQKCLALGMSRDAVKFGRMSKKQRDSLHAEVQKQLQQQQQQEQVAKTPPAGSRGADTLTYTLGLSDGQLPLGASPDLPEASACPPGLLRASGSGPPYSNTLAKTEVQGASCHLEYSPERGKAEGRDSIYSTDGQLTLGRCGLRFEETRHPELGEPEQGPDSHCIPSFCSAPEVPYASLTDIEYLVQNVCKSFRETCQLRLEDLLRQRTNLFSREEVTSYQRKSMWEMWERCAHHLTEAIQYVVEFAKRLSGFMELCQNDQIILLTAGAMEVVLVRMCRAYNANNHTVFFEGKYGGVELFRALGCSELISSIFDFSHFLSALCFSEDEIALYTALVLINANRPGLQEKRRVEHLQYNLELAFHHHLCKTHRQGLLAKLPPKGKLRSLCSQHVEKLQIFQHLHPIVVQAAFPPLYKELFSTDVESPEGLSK
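Using a luciferase readout, inhibitors were identified by reduced reporter activity in Drosophila cells coexpressing a copper-inducible Gal4–ROR gamma fusion and UAS-driven Photinus luciferase, incubated 20 hr after 700 uM copper sulfate.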
Tau fibril FP: tau fibrillization inhibition (FP); K18 P301L tau heparin fibrillization, Alexa594 FP, 6 h; 280,000 compounds, 0.39% hits; Potency, µM (doses to about 57.7 µM), inactives show at the top dose activity, negative = inhibition, most hits filed as inhibitors; AID 1468; P10636; also: nearly all actives have a fitted effect of over 55% in size
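Steps: dispense K18 P301L tau (15 uM plus 0.24 uM Alexa 594 tracer, final) in pH 7 sodium acetate; add compound; add heparin (20 uM final); incubate 6 hr, 37 C; add ThT (30 uM final); after 1 hr ambient, read FP.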
* marks the source's active call; other numbers are inactive results; [ ] = another dose, or the depositor's remark. Most compounds without a hit are left out; they make up all but 7.3% or so of the library. Calls follow the shape of the dose curve; as a rule, active = well fitted curve in the direction sought with a large enough effect; inconclusive = small, poorly fitted or top-dose-only effect, or another doubt; inactive = no such curve, though single readings can be large; an effect the other way counts as inactive or inconclusive. % is scaled to controls: 0 for no effect and ±100 for the full control effect; potency is read from the fitted curve at half-maximal effect.

CNc1cc([N+](=O)[O-])ccc1N/C=C/C(=O)c1ccc2c(c1)OCO2 was read as Tau ThT inhib 3.5µM*, Tau fluor counter -27%, VP16 counter -27%, RORgamma inh inconclusive and Tau fibril FP 8%.
Screening CNC(=S)N/N=C/c1cn(CCOc2ccccc2OC)c2ccccc12 returned Tau ThT inhib inconclusive, Tau fluor counter inconclusive, VP16 counter 1µM*, RORgamma inh 0.89µM* and Tau fibril FP inconclusive.
For COc1ccc(OC)c(/C=N\NC(=O)c2cc3c(ccc4ccccc43)o2)c1 the results were VP16 counter -13% and RORgamma inh -36%.
For O=C(NCc1ccc(F)cc1)c1ccc(N2CCOCC2)c([N+](=O)[O-])c1 the results were VP16 counter -2% and RORgamma inh -19%.
CCN(CC)c1nc(-c2ccccn2)nc(-c2ccccc2)c1C#N was read as Tau ThT inhib -17%, Tau fluor counter -9%, VP16 counter 5µM*, RORgamma inh 1µM* and Tau fibril FP 6%.
Screening Cc1nc(C)c(C(=O)NNS(=O)(=O)c2ccc3ccccc3c2)s1 returned Tau ThT inhib 2%, Tau fluor counter 0%, VP16 counter 1µM*, RORgamma inh inconclusive and Tau fibril FP -1%.
For Cc1cccc(NC(=S)N(CCN(C)C)C(C)c2ccccn2)c1 (configuration not stated) the results were Tau ThT inhib -18%, Tau fluor counter -13%, VP16 counter -13%, RORgamma inh 11µM* and Tau fibril FP -9%.
For Cc1ccc(-c2c3c([nH]c(=S)c2C#N)CCCC3)o1 the results were Tau ThT inhib 22µM*, Tau fluor counter -15%, VP16 counter -1%, RORgamma inh -19% and Tau fibril FP inconclusive.
COc1ccccc1N1CCN(S(=O)(=O)c2cc(-c3cc(C)no3)ccc2C(C)C)CC1 was read as VP16 counter 2% and RORgamma inh 6%.
Screening O=C(Nc1ccc(F)cc1)C1CC(=O)n2c(nc3ccccc32)N1 (configuration not stated) returned Tau ThT inhib 7%, Tau fluor counter -5%, VP16 counter -6%, RORgamma inh 17% and Tau fibril FP 0%.
`Cc1cccc(C)c1-n1c(C)cc(/C=N/NC(=O)c2ccncc2)c1C` gave Tau ThT inhib -10%, Tau fluor counter -13%, VP16 counter 2.2µM*, RORgamma inh 1.3µM* and Tau fibril FP -3%.
For CCCCCCCN[C@H]1CCC[C@@H]1CCCCCCC(=O)O the results were Tau ThT inhib -10%, Tau fluor counter -10%, VP16 counter -2%, RORgamma inh 1% and Tau fibril FP -2%.
`COc1ccc(C(=O)NCCSc2ccccn2)cc1` gave Tau ThT inhib -4%, Tau fluor counter 3%, VP16 counter inconclusive, RORgamma inh 13µM* and Tau fibril FP 6%.
Screening CC(=O)c1ccc(NC(=O)c2ccc3nc(-c4ccco4)c(-c4ccco4)nc3c2)cc1 returned Tau ThT inhib 13µM*, Tau fluor counter inconclusive, VP16 counter 9%, RORgamma inh -11% and Tau fibril FP -14%.
Screening COC(=O)Cc1[nH]n(-c2nc3ccccc3s2)c(=O)c1C(C)=Nc1ccc(C)cc1 returned Tau ThT inhib inconclusive, Tau fluor counter -4%, VP16 counter -22%, RORgamma inh inconclusive and Tau fibril FP 3%.
`CC(=O)OCC1OC(c2ccc(C(C)=O)cc2)C=CC1OC(C)=O` (configuration not stated) gave Tau ThT inhib -15%[11.5 µM], Tau fluor counter -5%[11.6 µM], VP16 counter 7%[10 µM], RORgamma inh -13%[10 µM] and Tau fibril FP -6%[11.6 µM].
`Cc1cccc(C)c1NC(=O)CN(CC(=O)O)CC(=O)O` gave VP16 counter -4% and RORgamma inh 10%.
`CC(C)(C)N=C1SCC(C)(/C=N/O)S1` (configuration not stated) gave Tau ThT inhib 25µM*, Tau fluor counter -25%, VP16 counter 0%, RORgamma inh 12%[10 µM] and Tau fibril FP inconclusive.
N[C@@H](COC(c1cccc(F)c1)c1ccccc1OCc1ccccc1)C(=O)O (some centres not stated) was read as VP16 counter -1% and RORgamma inh 17%.
`COc1ccc(-n2nc3cc(C)c(NC(=S)NC(=O)c4ccccc4C)cc3n2)cc1` gave Tau ThT inhib inconclusive, Tau fluor counter -28%, VP16 counter inconclusive, RORgamma inh 3.2µM* and Tau fibril FP inconclusive.
`CC(C)(C)C(=O)/C=c1\[nH]c(=O)/c(=C\c2ccc(F)cc2)s1` gave Tau ThT inhib inconclusive, Tau fluor counter inconclusive, VP16 counter inconclusive, RORgamma inh inconclusive and Tau fibril FP -9%.
For Cc1coc2c1C(=O)C(=O)c1c-2ccc2c1CCCC2(C)C the results were Tau ThT inhib 14µM*, Tau fluor counter inconclusive, VP16 counter -10%, RORgamma inh -31% and Tau fibril FP inconclusive.
`Cc1cccc(OCCCCc2c(C)n[nH]c2C)c1C` gave Tau ThT inhib inconclusive, Tau fluor counter -5%, VP16 counter inconclusive, RORgamma inh 14µM* and Tau fibril FP 3%.
`Cc1ccc(N=C2NC(=O)/C(=C/c3cccn3C)S2)cc1` gave Tau ThT inhib 6.3µM*, Tau fluor counter inconclusive, VP16 counter -10%, RORgamma inh -42% and Tau fibril FP 3%.
CC(C)c1ccc(Cn2ccc3c4c(N)nc(NC5CC5)nc4ccc32)cc1 was read as Tau ThT inhib -13%, Tau fluor counter inconclusive, VP16 counter inconclusive, RORgamma inh 16µM* and Tau fibril FP 7%.
Screening O=C1C=CC(=O)C(C2=C3C(=O)N(CCc4ccccc4)CC(=O)N3CCC2)=C1 returned Tau ThT inhib 16µM*, Tau fluor counter inconclusive, VP16 counter 7.9µM*, RORgamma inh inconclusive and Tau fibril FP inconclusive.
For Cc1ccc(C(=O)N/N=C\c2ccccc2[N+](=O)[O-])cn1 the results were Tau ThT inhib -14%, Tau fluor counter -8%, VP16 counter inconclusive, RORgamma inh 10µM* and Tau fibril FP -2%.
For Clc1ccccc1-c1nnc(CNC2CC2)o1 the results were Tau ThT inhib 4%, Tau fluor counter 3%, VP16 counter -13%, RORgamma inh 28% and Tau fibril FP -2%.
For O=C1/C(=C/c2ccc([N+](=O)[O-])cc2)CCc2ccccc21 the results were Tau ThT inhib inconclusive, Tau fluor counter -22%, VP16 counter inconclusive, RORgamma inh inconclusive and Tau fibril FP -4%.
